CtBP-E1A blk: inhibitors of CtBP/E1A interaction. AlphaScreen GST-E1A/His-CtBP binding, 1536-well; hits give low values. activity change, % (no concentration beside the values). 340,000 compounds, 0.49% hits. AID 651724; in the data active = activity change below about -65%; inconclusive = mostly about -30% to -63%; also: % is scaled to controls: 0 for no effect and ±100 for the full control effect
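AlphaScreen with 125 nM GST-E1A and 125 nM His-CtBP (5X stocks) in Tris pH 8.0, 300 mM NaCl, BSA, Tween 20, TCEP. Compounds preincubated 2 h at 37 deg C, then glutathione donor/nickel acceptor beads added for 1 h at 37 deg C in dark.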
Six1-Eya2 inh: blocks human Six1 binding to Eya2 | Q15475+O00167 | AlphaScreen GST-Six1/His-Eya2 binding, biochemical; hits give low values | activity change, % (no concentration beside the values) | 360,000 compounds, 0.56% hits; in the data active = activity change below about -65%; inconclusive = mostly about -30% to -63%; also: % is scaled to controls: 0 for no effect and ±100 for the full control effect
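GST-Six1 + His-Eya2 (5X stock: 250/500 nM); Tris pH 8.0, 300 mM NaCl, 0.05% BSA, 0.02% Tween 20; GSH donor/Ni acceptor beads; 1 h 37 °C dark; AlphaScreen readout.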
JMJD2A Tudor inh: blocks the human JMJD2A Tudor domain; AID 504339; Potency, µM (top dose mostly 114 µM), without a hit: top-dose activity change, negative = inhibition, usual class: inhibitors; 390,000 compounds, 4.4% hits; AlphaScreen JMJD2A-Tudor / H3K4me3 peptide binding; O75164; also: potency is read from the fitted curve at half-maximal effect; % is scaled to controls: 0 for no effect and ±100 for the full control effect; nearly all actives have a fitted effect of over 50% in size
HP1b binding inh: HP1-beta chromodomain-methylated histone interaction inhibition | 390,000 compounds, 0.56% hits | P83916 | Potency, µM (highest dose often 114 µM), inactives show at the highest dose activity change, negative = inhibition, hits mostly inhibitors | AlphaScreen HP1-beta / biotin-H3K9me3 peptide binding | AID 540317; also: potency is read from the fitted curve at half-maximal effect; nearly all actives have a fitted effect of over 70% in size
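HP1-beta protein (50 nM final) preincubated 30 min at room temperature with biotinylated H3(1-18)K9me3 peptide (50 nM) in PBS pH 7.4, 0.01% Tween-20, then compound added for 30 min. AlphaScreen streptavidin donor/nickel chelate acceptor beads (10 ug/mL final), 30 min dark, luminescence read.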
BAZ2B block: blocks human BAZ2B. Q9UIF8. AlphaScreen BAZ2B-H3K14Ac peptide displacement. Potency, µM (titrated, usually from 114 µM), without a hit: at the highest dose activity change, negative = inhibition, usual class: inhibitors. 360,000 compounds, 4.4% hits. AID 504333; also: potency is read from the fitted curve at half-maximal effect; % is scaled to controls: 0 for no effect and ±100 for the full control effect; nearly all actives have a fitted effect of over 60% in size
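In this displacement format the biotinylated H3(5-23) peptide acetylated at Lys14 serves as ligand at 50 nM, with BAZ2B at 50 nM in PBS pH 7.4 containing 0.01% Tween-20. Donor and acceptor beads are 10 ug/mL final.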
TDP1 block: inhibitors of human tyrosyl-DNA phosphodiesterase TDP1 | 350,000 compounds, 0.28% hits | recombinant TDP1, AlphaScreen DNA substrate cleavage | Potency, µM (doses to about 130 µM), for inactives: at the top dose activity change, negative = inhibition, actives largely listed as inhibitors | AID 485290; also: potency is read from the fitted curve at half-maximal effect; % is scaled to controls: 0 for no effect and ±100 for the full control effect; nearly all actives have a fitted effect of over 40% in size
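Recombinant E. coli-expressed Tdp1 (1 nM) preincubated with compound 15 min at RT, then 5'-biotin/3'-phosphotyrosine-FITC DNA substrate (15 nM) added for 5 min. AlphaScreen beads (10 ug/ml) added, 10 min RT; tyrosine-FITC cleavage read as signal loss.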
Numbers without * were called inactive; ? = inconclusive; · = not tested or not shown; [ ] = remark or other dose. Shown are actives, neighbours in structure and some others; about 5.3% of the full set was active somewhere. Unless noted, calls follow the shape of the dose curve; as a rule, active = well fitted inhibition curve with a large enough effect; inconclusive = small, poorly fitted or top-dose-only effect; inactive = no such curve, though single readings can be large or run the other way.

SMILES	CtBP-E1A blk	Six1-Eya2 inh	JMJD2A Tudor inh	HP1b binding inh	BAZ2B block	TDP1 block
O=C(OCCCOC(=O)c1ccccc1O)c1ccccc1O	·	·	·	·	334%	18µM*
Cc1ccc(C(=O)C2=C(O)C(=O)N(Cc3ccco3)C2c2cccc(Cl)c2)o1 (stereo unspecified)	0	8	25µM*	1%	?	2%
O=C(O)c1c2c(nc3ccccc13)/C(=C/c1ccc(O)cc1)CC2	·	?	56µM*	-20%	40µM*	?
COc1ccc2c(c1)c(=O)oc1c(C)c(OCc3ccc(C(=O)O)cc3)ccc12	·	-15	50µM*	26%	50µM*	·
O=C(Cc1ccccc1)Nc1nnc2n1CCS2	·	·	50µM*	12%[57 µM]	79µM*	8%
O=C(NCCCn1ccnc1)/C(=C/c1ccc(F)cc1)NC(=O)c1ccccc1	2	-6	-9%	9%	71µM*	·
Cc1cc(=O)[nH]c(N/N=C/c2ccc([N+](=O)[O-])cc2)n1	·	·	·	·	-1%	5%
CC1=C(c2ccc(C)cc2)S(=O)(=O)N=C1N1CCN(c2ccccc2)CC1	·	·	?	19%	-21%	9%
Cc1ccn2c(Nc3c(C)cccc3C)c(-c3ccc(Cl)s3)nc2c1	·	·	?	?	5.6µM*	0%[12.3 µM]
O=C(NN=Cc1cc([N+](=O)[O-])ccc1O)c1cccc2ccccc12	-3	-92*	-16%	27%	·	·
CCCCN(CCCC)C(=S)N/N=C/c1c(C)[nH]n(-c2ccccc2)c1=O	-19	-19	79µM*	3%	10µM*	12%
COc1ccccc1NC(=O)NCc1cccn1Cc1ccccc1	·	·	-35%	-19%	-34%	7%
OCCN(CC#CCC(O)(c1ccccc1)C1CCCC1)CCO (stereo unspecified)	-5	3	-9%	9%	-1%	1%
FC(F)(F)c1nc(=S)c2ccccc2[nH]1	3	-20	50µM*	?	8%	7%
O=C(Nc1nc2ccccc2s1)c1ccc(N2CCCCC2)c([N+](=O)[O-])c1	?	?	?	-26%	10µM*	9%
CC1CCCN(c2ncnc3c2nnn3C)C1 (stereo unspecified)	·	·	-10%	23%	-1%	0%
COc1cc(CN2CCC(CO)(Cc3cccc(C(F)(F)F)c3)CC2)ccc1F	0	1	-3%	31%	-1%	8%
O=C(Nc1cc2ccc(O)cc2oc1=O)c1ccc(F)cc1	·	·	-6%	31%	-2%	-2%
CC(C)C(=O)NC(CC(=O)O)c1ccccc1 (stereo unspecified)	8	-3	4%	25%	2%	1%
Cc1nnc(-c2cccc(Br)c2)c2cn(-c3cccc(Br)c3)nc12	-11	-25	?	23%	56µM*	-5%
CN1CCc2cc(NC(=O)Nc3cccnc3)ccc21	·	·	·	·	·	14%[56.1 µM]
Cc1nc2cc(C(=O)O)ccc2n1-c1ccc(C(C)C)cc1	·	·	-27%	-6%	?	2%
CCOC(=O)C1CCN(c2cc3c(cc2NC(=O)c2ccccc2Br)n(C)c(=O)n3C)CC1	-10	3	?	5%	50µM*	8%
O=C(CSc1ccccc1C(=O)NCc1ccccc1)NC1CCCCCCC1	-2	2	89µM*	10%	-5%	3%
O=C(NC1CCCCC1)c1ccc2c(c1)N(Cc1cccc(Cl)c1)C(=O)c1ccccc1S2=O (stereo unspecified)	·	·	-11%	31%	-1%	1%
C#CCOCCOCCOCCNc1nc(N2CCN(C(=O)CCCCCCCCCCNC(=O)[C@@H](CCC(=O)O)n3cc(CCCCCN)nn3)CC2)nc(N2CCN(C(=O)CCCCCCCCCCNC(=O)[C@@H](CCC(=O)O)n3cc(CCCCCN)nn3)CC2)n1	1	-2	-31%	36%	?	1%
O=C(/C=C/c1ccc(-c2ccccc2[N+](=O)[O-])o1)c1ccc(Br)cc1	-14	-16	?	-36%	28µM*	5%
COC(=O)c1sccc1S(=O)(=O)N(CC(=O)Nc1c(C)cccc1C)c1ccc(C)c(C)c1	·	·	-11%	43%	-4%	10%
Oc1ccccc1N1CCN(CC(O)COCc2ccccc2Cl)CC1 (stereo unspecified)	·	-8	20µM*	?	50µM*	-12%
COc1ccc2c(c1)C(=NNc1ccc(C(=O)O)cc1)c1cc(OC)ccc1-2	·	-5	50µM*	?	40µM*	·

Assay outcomes from PubChem BioAssay.
